# Source: PubChem BioAssay
# The entries come from a sample that favours hits as a whole.
# ROCK2 inh: inhibitors of human Rho kinase 2 | purified ROCK2, Kinase-Glo ATP depletion luminescence | inhibition, % at 6 µM | 0.35% of 60,000 active;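 active means inhibition above the screen-wide mean inhibition plus 3 SD, cut at about 18% in these data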;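 further: plate controls were DMSO wells for no effect and Y-27632 control wells after no-enzyme background subtraction for full effect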
# DAT uptake mod: modulates human dopamine transporter uptake under cocaine; LLC-PK1 hDAT cells, [14C]-dopamine uptake with cocaine IC80; actives deviate in either direction; B-score at 10 µM; 1.3% of 110,000 active; AID 449768;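 active means Z score or B-score, a plate-position-corrected score, falls beyond the plate's 99.7% confidence bounds, in either direction; inactive means both scores lie inside the 99.7% bounds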;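 further: scored against the spread of the other compound wells on the same plate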
# JNK3 blocker: JNK3 (human) kinase inhibition | P53779 | purified JNK3 kinase activity, HTS | inhibition, % at 8 µM | 0.61% of 60,000 active | AID 746; in the data active means inhibition above about 17%;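 further: 0% = DMSO and 100% = reference inhibitor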
# Target sequence (P53779 whole entry, looked up): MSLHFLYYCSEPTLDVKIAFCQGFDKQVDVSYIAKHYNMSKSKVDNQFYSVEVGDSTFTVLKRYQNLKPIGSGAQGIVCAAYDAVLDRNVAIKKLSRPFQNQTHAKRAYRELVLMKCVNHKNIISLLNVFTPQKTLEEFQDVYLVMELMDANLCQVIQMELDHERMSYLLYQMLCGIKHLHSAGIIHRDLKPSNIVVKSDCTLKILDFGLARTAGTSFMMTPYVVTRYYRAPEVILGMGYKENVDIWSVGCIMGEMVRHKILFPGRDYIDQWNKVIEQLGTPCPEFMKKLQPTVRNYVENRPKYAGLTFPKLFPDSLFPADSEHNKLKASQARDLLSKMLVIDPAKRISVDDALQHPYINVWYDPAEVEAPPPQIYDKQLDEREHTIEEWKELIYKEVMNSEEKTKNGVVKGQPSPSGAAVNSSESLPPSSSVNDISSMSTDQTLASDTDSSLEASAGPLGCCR
# D1 mod: allosterically modulates the human D1 dopamine receptor; P21728; HEK293 D1, CRE-luciferase, dopamine EC30 potentiation; actives deviate in either direction; B-score at 10 µM; 5.9% of 58,000 active; AID 641;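 active means luminescence count or its row- and column-corrected plate score outside the 99.7% band of the plate's sample wells, on either side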
# PKA inh: inhibitors of human protein kinase A. AID 524. P17612. PKA Kemptide phosphorylation, Kinase-Glo ATP luminescence. 0.1% of 65,000 active. inhibition, % at 6 µM;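 active means inhibition above the screen-wide mean inhibition plus 3 SD, cut at about 21% in these data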
# Active calls of the source: *; / = no result given; ! = a repeat was not active.
SMILES,ROCK2 inh,DAT uptake mod,JNK3 blocker,D1 mod,PKA inh
COCC(=O)Nc1nc2ccc(C)cc2s1,8,1.2,-1,-5*,9
COc1ccc(-c2nnn(CC(=O)N(C3CCCCC3)C(C)C(=O)NC3CCCC3)n2)cc1OC (configuration not stated),0,1.5,-3,3.3,-1
Cc1ccc(-c2nc3cc(NC(=O)C(C)C)ccc3o2)cc1C,5,-0.45,-1,-3*,7
c1ccc2c(c1)nc(N1CCOCC1)c1c3ccccc3[nH]c21,-2,-0.27,59*,0.15,5
Cc1ccc(-c2nc3ccc(NS(=O)(=O)c4ccccc4)cc3[nH]2)o1,/,0.82,/,/,/
O=C(Nc1ccc2nc(-c3ccco3)c(-c3ccco3)nc2c1)NC1CC1,/,-0.42,/,/,/
O=C(NCc1ccc2c(c1)OCO2)c1ccc(-c2ccc(Cl)cc2)o1,1,2.4*,2,0.59,-2
CC1(C)Cc2ccccc2-c2nnc(SCC(=O)Nc3nc4ccccc4s3)n21,2,-0.53,4,0.2,3
O=C(O)CSc1nc2ccccc2o1,2,-8.6*,3,0.89,7
O=c1c2ccccc2nc(SCc2cn3ccsc3n2)n1-c1ccccc1,4,0.095,12,/,0
COc1ccc(Nc2nc(N)nc(CN3CCc4ccccc4C3)n2)cc1,-1,1.2,-4,2.3,7
CN(C)c1nc(Oc2ccc(=O)n(-c3ccccc3)n2)nc(N2CCOCC2)n1,9,0.0014,-4,5.6*,6
CC(C)CCn1c(SCCc2ccccc2)nc2c1c(=O)[nH]c(=O)n2C,2,-0.1,2,-0.54,12
C/C(Cl)=C\Cn1c(NCCc2ccccc2)nc2c1c(=O)n(C)c(=O)n2C,3,-1.1,-4,-3.1*,6
N=c1c2c(n(Cc3cccc(Cl)c3)c3c1CCC3)CCCC2,/,-9.3*,/,/,/
CC1(C)c2[nH]c3ccccc3c2C[C@@H]2C(=O)N(Cc3ccco3)C(=O)N21,/,1.3,/,/,/
Cc1cc(=O)n2nc(-c3ccccc3)sc2n1,-1,-2.7*,4,-0.8,6
CCOC(=O)c1cnc(-n2nc(C)cc2C)nc1NCc1ccccc1,-5,0.96,1,3.1,0
O=C(Nc1ccc2c(c1)OCCO2)C1CCCN(S(=O)(=O)c2cnc[nH]2)C1 (configuration not stated),2,0.0056,0,-0.059,-4
CC(C)(C)OC(=O)N1CCC[C@H]1c1nnc(SCc2ccccc2Cl)o1,5,-0.11,6,-0.054,4
O=C1CCCC2=C1C(O)(C(F)(F)F)C(=O)N2Cc1ccccc1 (configuration not stated),3,-0.36,5,-0.17,8
CCCN1Cc2cccc(C(=O)Nc3ccc(CC)cc3)c2C1=O,/,-0.14,/,/,/
Cc1onc(-c2ccccc2Cl)c1C(=O)NCCn1c(C)cc2ccccc21,1,/,1,-1.3,2
CSc1nnc(Cn2c(=O)sc3ccccc32)n1-c1ccccc1,7,-0.18,-5,0.29,11
COC(=O)C(CC(C)C)N1CCC(=O)c2ccccc2S1(=O)=O (configuration not stated),/,0.072,/,/,/
SMILES,ROCK2 inh,DAT uptake mod,JNK3 blocker,D1 mod,PKA inh
CCCn1c(NC(=O)c2cccc(S(=O)(=O)N3CCCC3)c2)nc2ccccc21,32*,-0.32,5,/,12
O=C(Nc1ccc(CN2CCOCC2)cc1)c1cc2ccccn2n1,0,0.22,6,-7.3*,5
CC1CCC2(CC1)NC(=O)c1ccccc1O2 (configuration not stated),2,0.35,-5,-2.4*,3
Nn1c(SCC(=O)NCc2ccccc2)nnc1C1CC1,6,-0.36,-1,0.19,3
Cc1noc(C)c1S(=O)(=O)Nc1ccc(C(=O)N2CCN(c3ccc(Cl)cc3)CC2)cc1,-3,/,2,-3.7*,2
C=CCN1C=CC(=C/C=C(/C#N)C(=O)OCC)C=C1,/,-2.6*,/,/,/
Cc1ccc(-c2nc3cc(NC(=O)C(C)C)ccc3o2)cc1,2,-0.14,8,-2.4*,6
CN(C)c1nc(Oc2ccc(=O)[nH]n2)nc(N2CCOCC2)n1,/,0.49,/,/,/
CN(C)c1cccc(C(=O)OCc2cc(=O)oc3cc(O)ccc23)c1,/,0.025,/,/,/
COc1cccc2c1N1C(=O)c3c(C(=O)O)cccc3C1CC2(C)C (configuration not stated),-2,0.31,-1,0.056,-6
